ALOX12 inh = ALOX12 (human) lipoxygenase inhibition. P18054. purified 12hLO, xylenol orange hydroperoxide absorbance. Potency, µM (top dose mostly 108 µM), inactives show at the top dose activity change, negative = inhibition, hits mostly inhibitors. 580,000 compounds, 1.1% hits; note: potency is the fitted concentration of half-maximal effect; % is set by controls: 0 for no effect and ±100 for the full control effect
Target sequence (P18054 whole entry, looked up): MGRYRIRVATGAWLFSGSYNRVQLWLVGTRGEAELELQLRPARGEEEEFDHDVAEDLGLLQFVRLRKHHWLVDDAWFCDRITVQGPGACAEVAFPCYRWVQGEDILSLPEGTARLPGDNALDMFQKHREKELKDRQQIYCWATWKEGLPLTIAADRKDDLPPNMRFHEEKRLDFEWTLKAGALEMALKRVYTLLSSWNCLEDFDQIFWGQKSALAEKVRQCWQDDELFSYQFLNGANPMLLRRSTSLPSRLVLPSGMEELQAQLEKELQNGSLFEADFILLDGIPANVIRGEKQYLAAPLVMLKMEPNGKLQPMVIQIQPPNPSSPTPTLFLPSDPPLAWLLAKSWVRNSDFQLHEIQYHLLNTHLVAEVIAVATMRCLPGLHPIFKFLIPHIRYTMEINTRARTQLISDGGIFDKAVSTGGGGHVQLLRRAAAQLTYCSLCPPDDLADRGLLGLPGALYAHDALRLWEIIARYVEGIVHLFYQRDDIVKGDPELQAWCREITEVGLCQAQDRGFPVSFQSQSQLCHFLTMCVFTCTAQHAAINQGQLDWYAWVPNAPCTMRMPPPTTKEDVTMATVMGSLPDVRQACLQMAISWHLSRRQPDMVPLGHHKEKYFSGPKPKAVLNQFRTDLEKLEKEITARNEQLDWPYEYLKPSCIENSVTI
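Purified human 12hLO at 150 nM in 25 mM Hepes, 0.01% Triton X-100, pH 7.0, preincubated 15 min at room temperature with compound. Reaction started with 40 uM arachidonic acid, 30 min at room temperature. Hydroperoxide measured by Fe-xylenol orange, 573/405 nm absorbance ratio.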
Nrf2 activator = activates Nrf2 signaling. AREc32 ARE-luciferase reporter (MCF7-derived line), luminescence, 24 h. Potency, µM (highest dose often 46.1 µM), for the others: at the highest dose activation, usual class: activators. 410,000 compounds, 0.31% hits; note: potency is the fitted concentration of half-maximal effect; % of control where 0% means no effect; nearly all actives have a fitted effect of over 65% in size
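AREc32 cells carrying an ARE-driven firefly luciferase reporter were seeded at 1000 cells/well in OPTI-MEM with 5% FBS, then exposed to compound for 24 hr at 37 deg C. Luminescence was read with Steady-Glo after 30 min at RT.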
LDHA inh = blocks human lactate dehydrogenase A; P00338; purified LDHA, NADH/diaphorase-resazurin fluorescence; active compounds read low; activity change, % (values are at about 110 or 230 µM); 480,000 compounds, 0.15% hits; AID 1347041; in the data active = activity change below about -30%; inconclusive = mostly about -25% to -30%;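 note: plate controls were DMSO wells for no effect and wells without enzyme for full effect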
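Remaining NADH was detected by diaphorase (0.133 mg/mL) converting 37 µM resazurin to fluorescent resorufin, read at 0 and 20 minutes. The preceding 5-minute room-temperature reaction used 2 nM LDHA, 0.2 mM sodium pyruvate and 0.06 mM NADH at pH 7.4.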
A549 tox = A549 cytotoxicity, counter-screen for Nrf2 inhibitors; A549 ARE-Fluc cells, CellTiter-Fluor viability, 18-24 h; Potency, µM (titrated, usually from 46 µM), for the others: top-dose activity change, negative = cytotoxicity, actives largely listed as inhibitors; 390,000 compounds, 0.16% hits; AID 504648; note: potency is the fitted concentration of half-maximal effect; % is set by controls: 0 for no effect and ±100 for the full control effect
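A549 ARE_Fluc cells in 5% FBS OPTI-MEM were exposed to compounds in concentration-response for 18-24 h at 37 deg C. Viability was read by CellTiter-Fluor fluorescence (Ex 405/Em 525) after 30 min, before the luciferase read.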
Nrf2 inh = blocks Nrf2 signaling | 360,000 compounds, 2.1% hits | Potency, µM (series often up to 46 µM), inactives show at the top dose activity change, negative = inhibition, most hits filed as inhibitors | AID 504444 | A549 ARE-Fluc reporter, luciferase luminescence, 18-24 h; note: potency is the fitted concentration of half-maximal effect; % is set by controls: 0 for no effect and ±100 for the full control effect; nearly all actives have a fitted effect of over 60% in size
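Two sequential reads on A549 ARE_Fluc cells exposed to compound for 18-24 h: a CellTiter-Fluor fluorescence read for viability, then a luciferase luminescence read for Nrf2/ARE activity.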
mIDH1 inhibitor = blocks human mutant IDH1 R132H enzyme. 390,000 compounds, 0.093% hits. IDH1-R132H enzyme, NADPH consumption, diaphorase/resazurin fluorescence. AID 602179. Potency, µM (highest dose often 76.6 µM), for the others: top-dose activity change, negative = inhibition, most hits filed as inhibitors. O75874; note: potency is the fitted concentration of half-maximal effect; % is set by controls: 0 for no effect and ±100 for the full control effect; nearly all actives have a fitted effect of over 65% in size
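IDH1-R132H (0.5 ug/mL dispensed) in pH 7.5 Tris buffer was preincubated 30 min with compound, then given a substrate mix of 0.016 mM NADPH and 2 mM alpha-KG for 80 min at room temperature; remaining NADPH was read by diaphorase/resazurin fluorescence.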
* = called active by the depositor; ? = inconclusive; nt = no result shown; [ ] = dose if it differs, or a comment. Hits are enriched below; roughly 2.7% of the tested compounds scored in any of these assays. Unless noted, calls come from the whole dose curve; as a rule, active = well fitted curve in the direction sought with a large enough effect; inconclusive = small, poorly fitted or top-dose-only effect, or another doubt; inactive = no such curve, though single readings can be large; an effect the other way counts as inactive or inconclusive.

SMILES	ALOX12 inh	Nrf2 activator	LDHA inh	A549 tox	Nrf2 inh	mIDH1 inhibitor
O=C(Nc1ccc(S(=O)(=O)N2CCN(Cc3ccccc3)CC2)cc1)c1cnccn1	-67.7%	-0.5%	-1.9	-13.1%	4.11µM*	-1.5%
O=C(CSc1nc(Cl)nc2nc[nH]c12)Nc1cccc(Cl)c1	2.6%	nt	-35.0*	nt	nt	nt
CN1CCN(c2ccnc(-c3ccoc3)n2)CC1	22.4µM*	nt	nt	nt	nt	nt
COc1ccc(C)c2sc(N(Cc3cccnc3)C(=O)C3=COCCO3)nc12	?	nt	-7.1	nt	nt	nt
Cc1cc(C(=O)Nc2nnc(C(F)(F)F)s2)no1	-4.1%	0.5%	-8.5	-5.0%	4.5%	8.7%
Cc1ccc2nsnc2c1NC(=O)c1ccc(-c2cc(Cl)ccc2Cl)o1	?	4.9%	3.2	9.2µM*	13µM*	11.0%
CCc1cccc(NC(=O)CSc2ncc(-c3ccc(F)cc3)o2)c1	?	nt	-5.8	nt	nt	nt
CCCCCCc1cc2c3c(c(=O)oc2cc1OCC(=O)OC(C)C)CCCC3	13.1%	nt	3.1	nt	nt	nt
CN(C)NC(=S)NC1CC2CCC1C2 (stereo not given)	17.8µM*	-1.0%	-7.1	-0.6%	10.9%	2.8%
Cc1ccc(S(=O)(=O)Nc2cccc3cccnc23)c([N+](=O)[O-])c1	10.2%	-2.7%	2.2	?	10.3µM*	5.6%
CC(C)CC(=O)NC(NC(=O)CC(C)C)c1ccccc1	-18.3%	nt	6.8	nt	nt	nt
Cc1ccc(NC(=O)c2ccc(CNS(=O)(=O)c3ccc4c(c3)C(C)(C)C(=O)N4C)cc2)cc1	-4.4%	5.3%	-1.0	3.2%	0.0%	0.0%
CC(C)c1ccc(NC(=O)c2cc(Br)ccc2Br)cc1	-11.7%	7.08µM*	-7.2	?	15.3%	4.3%
COc1cc(-c2cc(C(=O)Nc3cccc(S(=O)(=O)N(C)C)c3)c3ccccc3n2)cc(OC)c1OC	-15.4%	3.1%	-3.5	-4.4%	-13.4%	-0.7%
O=C(COc1cc(Cl)ccc1Cl)NCc1cccc(NC(=O)C2CC2)c1	27.3%	nt	11.1	nt	nt	nt
CCC(C(=O)NCCc1ccc(C)cc1)n1nc(C)c2c(C)n(-c3ccccc3)nc2c1=O (stereo not given)	0.7%	-0.6%	0.0	-18.5%	16.4µM*	0.6%
COc1ccc(-c2cc(C(=O)O)c3cc(C)c(C)cc3n2)cc1	?	nt	5.1	nt	nt	nt
CCOC(=O)c1ccc(N2C(=O)c3n[nH]c(-c4cccs4)c3C2c2ccc(OCC)cc2)cc1 (stereo not given)	-17.5%	-2.6%	0.9	-24.1%	?	-1.8%
Cc1ccc(-c2cc(C(=O)NNC(=O)c3csc(N4CCOCC4)n3)c3ccccc3n2)cc1	0.0%	12.9%	-10.1	-18.6%	20.6µM*	0.7%
Cc1ccc(NCCC(=O)c2cc3ccccc3o2)cc1Br	35.5µM*	nt	7.1	nt	nt	nt
O=C(COC(=O)CCN1C(=O)/C(=C\C=C\c2ccccc2)SC1=S)Nc1ccc(Br)cc1	?	-0.7%	-3.5	-27.8%	?	-3.7%
Cc1ccc(/C=C/C(=O)N2CCN(S(=O)(=O)c3ccc(C)c(C)c3)CC2)o1	17.8µM*	2.6%[9.22 µM]	8.4	15.3%	-0.3%	7.1%
Cc1nnc(Sc2c(-c3ccccc3)c3ccc(Cl)cc3[nH]c2=O)s1	3.4%	-0.8%	-2.2	-12.6%	18.4µM*	5.1%
COc1cc(OC)c(C=NNC(=S)NC23CC4CC(CC(C4)C2)C3)c(OC)c1	12.6µM*	0.5%	-6.2	1.0%	?	-4.4%
Clc1ccc(-c2nnc(CSc3nnc(-c4cccs4)n3Cc3ccccc3)o2)cc1	-12.1%	7.4%	-3.4	-11.0%	20.6µM*	-2.0%
SMILES	ALOX12 inh	Nrf2 activator	LDHA inh	A549 tox	Nrf2 inh	mIDH1 inhibitor
Clc1ccccc1C1(c2ccnc(NCCc3cccnc3)n2)CCNCC1	20µM*	nt	nt	nt	nt	nt
CC(=O)Nc1ccc(NC(=O)c2ccc(OCc3c(C)noc3C)cc2)cc1	-3.8%	-0.4%	-11.4	0.5%	-5.7%	5.3%
COc1ccc(C)cc1CN(C)C(=O)Cc1n[nH]c(=O)c2ccccc12	-11.9%	nt	0.4	nt	nt	nt
COc1ccc(C(CC(=O)c2ccc(O)cc2)S(=O)(=O)c2ccc(C)cc2)cc1 (stereo not given)	?	12.6µM*	-9.5	-15.2%	6.5%	7.5%
c1cncc(CSc2nnc(-c3cccnc3)n2Cc2ccco2)c1	-7.9%	nt	nt	nt	nt	nt
COC(=O)c1cc(NS(=O)(=O)c2ccc3ccccc3c2)cc(C(=O)OC)c1	3.1%	nt	0.1	nt	nt	nt
O=C(NCC(c1ccco1)N1CCN(c2ccc(F)cc2)CC1)c1cccs1 (stereo not given)	-4.6%	0.2%	-2.5	1.8%	10.1%	-2.3%
FC(F)(F)c1ccc(Cl)c(N/N=C/c2ccc(Cl)cc2Cl)c1	39.8µM*	nt	6.3	nt	nt	nt
CC[C@H](C)Cc1cn([C@@H](CCCCNC(=O)OC(C)(C)C)C(=O)NCCCCCCCCCCC(=O)N2CCN(C(=O)OC(C)(C)C)CC2)nn1	-17.0%	3.8%	2.6	?	10.3µM*	10.1%
O=C(COc1ccc([N+](=O)[O-])cc1)N1CCN(c2nnc(-c3ccccc3)c3ccccc23)CC1	59.5%	-0.1%	-5.0	-9.8%	23.1µM*	2.8%
CN(C)S(=O)(=O)c1cccc(NC(=O)COc2ccc(Cl)cc2)c1	?	nt	1.6	nt	nt	nt
Cc1ccc(C(=O)n2nc(-c3ccco3)nc2NCc2cccs2)cc1	5.6%	-0.2%	-2.7	-4.8%	8.2µM*	0.6%
COc1ccc(-n2c(SCC(=O)Nc3ccc(Br)cc3)nc(O)cc2=O)cc1	2.24µM*	3.4%	-2.6	-0.9%	-3.7%	-1.2%
CC(C)(CO)NC(=O)c1cc(C(C)(C)C)cc(C(C)(C)C)c1	5.0%	nt	2.6	nt	nt	nt
CC1(C)O[C@@H]2C[C@H]3[C@@H]4CCC5=CC(=O)C=C[C@]5(C)[C@@]4(F)[C@@H](O)C[C@]3(C)[C@]2(C(=O)CO)O1	1.0%	0.0%	-3.7	-0.7%	0.0041µM*	-12.6%
Cc1cc(NC(=O)COC(=O)C(Nc2ccc(C(F)(F)F)cc2Cl)C(C)C)no1 (stereo not given)	-2.5%	0.3%	9.6	23.1µM*	23.1µM*	2.3%
CCOC(=O)N=Nc1c(O)n(CC(=O)OC)c2ccccc12	-2.7%	0.2%	-2.9	2.5%	25.9%	9.7%
CC(C)CNc1nc2ccccc2nc1NS(=O)(=O)c1ccccc1	?	nt	3.9	nt	nt	nt
COc1ccc(C(=O)CC(c2ccc(OC)cc2)S(=O)(=O)c2ccc(C)cc2)cc1 (stereo not given)	-17.4%	nt	-1.7	nt	nt	nt
CCC(=O)N(CCC(c1ccccc1)c1ccco1)Cc1cccs1 (stereo not given)	?	0.6%	-0.5	0.5%	12.2%	3.6%
O=C(C=Cc1ccc(O)cc1)c1ccc(O)cc1O	7.94µM*	nt	nt	nt	nt	nt
Cc1cc(C(=O)N2CCNCC2)c2ccccc2n1	?	nt	-4.5	nt	nt	nt
C[C@H](CO)N1C[C@H](C)[C@@H](CN(C)S(=O)(=O)c2ccc(F)cc2)Oc2ncc(Br)cc2C1=O	-22.2%	nt	nt	nt	nt	nt
O=C(CC1CC2CCC1C2)Nc1ccc(Cl)c(C(F)(F)F)c1 (stereo not given)	-3.1%	nt	4.3	nt	nt	nt
